This excerpt belongs to a sample that is enriched for hits.
Sa growth 42C: S. aureus growth inhibition at 42 and 30 °C, primary screen, LtaS inhibitor project, RN4220, two temperatures; OD600, 20 h, 42 °C; hits give low values; relative growth, % (concentration not given with the values); 0.53% of 170,000 active;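 active means relative growth at most 50% at the other temperature and 20+ points below 30 °C, or under 10% at both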
S aureus helic: inhibitors of S. aureus replicative helicase, primary screen, biochemical, fluorescence unwinding readout; replicative DNA helicase (DnaC/DnaB), Staphylococcus aureus; purified S. aureus helicase, fluorescence unwinding assay; inhibition, % (concentration not given with the values); 0.05% of 120,000 active; in the data active means inhibition above about 25%, passing the limit was not always enough;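 further: 0% = mean of negative control wells and 100% = mean of positive control wells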
Starred values were filed as active, the others as inactive.

CC(C)COC(C(=O)O)(c1ccccc1)c1ccccc1 was read as Sa growth 42C 108.8 and S aureus helic 4.0.
For CCN(CC)P(=N)(N(CC)CC)N(CC)CC the results were Sa growth 42C 90.0 and S aureus helic -15.0.
Screening Clc1ccc(COC(Cn2ccnc2)c2ccc(Cl)cc2Cl)cc1 (centres undefined) returned Sa growth 42C -0.6*.
Screening COc1cc(-c2nnc(COC(=O)C(O)(c3ccccc3)c3ccccc3)o2)cc(OC)c1OC returned Sa growth 42C 101.3 and S aureus helic -12.0.
For CCn1nc(-c2cccnc2)nc2c(=O)n(C)c(=O)nc1-2 the results were Sa growth 42C -0.2* and S aureus helic -20.0.
Clc1ccc(CSC(Cn2ccnc2)c2ccc(Cl)cc2Cl)cc1 (centres undefined) was read as Sa growth 42C -0.3*.
Screening CN(C)C(=O)Oc1cccc2cccnc12 returned Sa growth 42C 101.7 and S aureus helic 0.0.
`O=c1cccc2n1CC1CC2CN(Cc2nnc(-c3ccc4c(c3)OCO4)o2)C1` (centres undefined) gave Sa growth 42C 87.4 and S aureus helic -17.0.
`NC1CN2CCC1CC2` (centres undefined) gave Sa growth 42C 91.4 and S aureus helic -24.0.
`N#CC(C#N)=NNc1ccccc1` gave Sa growth 42C 0.0* and S aureus helic 0.0.
Screening Clc1ccc(CO/N=C(\Cn2ccnc2)c2ccc(Cl)cc2Cl)c(Cl)c1 returned Sa growth 42C -0.4*.
O=c1c2ccccc2[se]n1-c1ccccc1 was read as Sa growth 42C 0.3*.
`O=c1c2ccccc2nc(-c2ccccc2)n1-c1ccccc1` gave Sa growth 42C 106.8 and S aureus helic 15.0.
For Cc1cccc(-n2c(-c3ccco3)nc3ccccc3c2=O)c1 the results were Sa growth 42C 113.7 and S aureus helic 13.0.
Screening CCN(CC)C(=O)c1ccc(NC(=O)Cn2nc(-c3ccccc3)c3ccccc3c2=O)cc1 returned Sa growth 42C 97.8 and S aureus helic 2.0.
For COC(=O)c1cn(Cc2ccccc2C#N)c2ccccc12 the results were Sa growth 42C 103.5 and S aureus helic 4.0.
`c1ccc(Cn2ccnc2)cc1` gave Sa growth 42C 84.5.
O=C(C1c2ccccc2C(=O)N2CCCCC12)N1CCCCCC1 (centres undefined) was read as Sa growth 42C 92.9 and S aureus helic 10.0.
For CC(O)CNC1CCCC(C)C1 (centres undefined) the results were Sa growth 42C 71.5 and S aureus helic 13.0.
`Clc1ccc(N/N=C2/CN3CCC2CC3)c(Cl)c1` gave Sa growth 42C 94.8 and S aureus helic 18.0.
For N#CC(C#N)=C(C#N)c1ccc(Nc2ccccc2)cc1 the results were Sa growth 42C 84.8 and S aureus helic -2.0.
`Oc1cccc2cccnc12` gave Sa growth 42C 0.2*.
Cc1oc2ccccc2c1-c1ccc2ccccc2n1 was read as Sa growth 42C 33.6* and S aureus helic -16.0.
CCn1nc(-c2ccccc2)nc2c(=O)n(C)c(=O)nc1-2 was read as Sa growth 42C 0.3* and S aureus helic -133.0.
For Cc1nnc(SCC(=O)Nc2ccc(C#N)c(Cl)c2)n1N the results were Sa growth 42C 92.5 and S aureus helic -7.0.
CCCC1COC(Cn2cncn2)(c2ccc(Cl)cc2Cl)O1 (centres undefined) was read as Sa growth 42C 5.4* and S aureus helic 0.0.
CCN=C1N=C(c2ccccc2)N=P(NCC)(NCC)N1 was read as Sa growth 42C 116.3 and S aureus helic 0.0.
CCc1cnc(NC(=O)CN2CC3CC(C2)c2cccc(=O)n2C3)s1 (centres undefined) was read as Sa growth 42C 118.0 and S aureus helic 4.0.
COc1ccccc1Cn1c(N)c(C(N)=O)c2nc3ccccc3nc21 was read as Sa growth 42C 113.7 and S aureus helic 0.0.
`Cc1nc2ccccc2c(=O)n1-c1ccc(N)cc1` gave Sa growth 42C 103.1 and S aureus helic -6.0.

Assay outcomes deposited in PubChem by ICCB-Longwood Screening Facility, Harvard Medical School.
